High-throughput results as filed in PubChem BioAssay.
Only some compounds are listed: those with a hit (about 12% of all), similar ones and a draw of the others.
JMJD2A Tudor inh: inhibitors of human JMJD2A Tudor domain; O75164; AlphaScreen JMJD2A-Tudor / H3K4me3 peptide binding; Potency, µM (highest dose often 114 µM), usual class: inhibitors; 390,000 tested, 4.4% active; further: nearly all actives have a fitted effect of over 50% in size
Sfp inh: inhibitors of Bacillus subtilis Sfp phosphopantetheinyl transferase; AID 1490; Biochemical Sfp PPTase activity, qHTS; 310,000 tested, 3.5% active; Potency, µM, most hits filed as inhibitors; Q9F4F7;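 further: the enzyme is Sfp with the accession as filed and its product quenches rhodamine fluorescence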
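Sfp 15 nM + cpd, 15 min RT; start w/ rhodamine-CoA 5 uM, BHQ-2-YbbR 12.5 uM (final); 50 mM Hepes pH 7.6, 10 mM MgCl2, 0.01% NP-40, 0.01% BSA; read 525/598 nm at 0 and 30 min.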
HP1b chromo inh: blocks HP1-beta chromodomain binding to methylated histone tails. 390,000 tested, 0.56% active. AlphaScreen HP1-beta / biotin-H3K9me3 peptide binding. Potency, µM (series often up to 114 µM), hits mostly inhibitors; further: nearly all actives have a fitted effect of over 70% in size
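AlphaScreen: HP1-beta (50 nM) preformed 30 min with biotin-H3(1-18)K9me3 peptide (50 nM) in PBS pH 7.4, 0.01% Tween-20. Compound added for 30 min at RT, then streptavidin donor/nickel chelate acceptor beads (10 ug/mL) for 30 min.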
L3MBTL1 inh: inhibitors of human L3MBTL1; AlphaScreen L3MBTL1–H3K9me1 peptide binding; Potency, µM (titrated, usually from 57.1 µM), actives largely listed as inhibitors; 230,000 tested, 0.66% active; AID 485360; further: nearly all actives have a fitted effect of over 60% in size
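Displacement of a biotinylated histone H3(1-15) peptide monomethylated at Lys9 (75 nM) from L3MBTL1 (50 nM) was measured by AlphaScreen after a 30 min room-temperature compound incubation; cefsulodin titration served as intraplate control.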
G9a block: G9a (human) methyltransferase inhibition. Potency, µM (series often up to 102 µM), usual class: inhibitors. AID 504332. 350,000 tested, 8.8% active. G9a H3K9 monomethylation, AlphaScreen, 2 h. Q96KQ7; further: nearly all actives have a fitted effect of over 75% in size
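G9a (20 nM) preincubated 15 min RT with compounds, then 500 nM biotinylated H3K9 peptide and 20 uM SAM added; 2 h RT reaction. Monomethyl-H3K9 product detected by AlphaScreen with anti-H3K9me1 antibody, streptavidin donor and anti-rabbit IgG acceptor beads.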
BAZ2B block: blocks human BAZ2B; Q9UIF8; AlphaScreen BAZ2B-H3K14Ac peptide displacement; Potency, µM (series often up to 114 µM), hits mostly inhibitors; AID 504333; 360,000 tested, 4.4% active; further: nearly all actives have a fitted effect of over 60% in size
Target sequence (Q9UIF8 whole entry, looked up): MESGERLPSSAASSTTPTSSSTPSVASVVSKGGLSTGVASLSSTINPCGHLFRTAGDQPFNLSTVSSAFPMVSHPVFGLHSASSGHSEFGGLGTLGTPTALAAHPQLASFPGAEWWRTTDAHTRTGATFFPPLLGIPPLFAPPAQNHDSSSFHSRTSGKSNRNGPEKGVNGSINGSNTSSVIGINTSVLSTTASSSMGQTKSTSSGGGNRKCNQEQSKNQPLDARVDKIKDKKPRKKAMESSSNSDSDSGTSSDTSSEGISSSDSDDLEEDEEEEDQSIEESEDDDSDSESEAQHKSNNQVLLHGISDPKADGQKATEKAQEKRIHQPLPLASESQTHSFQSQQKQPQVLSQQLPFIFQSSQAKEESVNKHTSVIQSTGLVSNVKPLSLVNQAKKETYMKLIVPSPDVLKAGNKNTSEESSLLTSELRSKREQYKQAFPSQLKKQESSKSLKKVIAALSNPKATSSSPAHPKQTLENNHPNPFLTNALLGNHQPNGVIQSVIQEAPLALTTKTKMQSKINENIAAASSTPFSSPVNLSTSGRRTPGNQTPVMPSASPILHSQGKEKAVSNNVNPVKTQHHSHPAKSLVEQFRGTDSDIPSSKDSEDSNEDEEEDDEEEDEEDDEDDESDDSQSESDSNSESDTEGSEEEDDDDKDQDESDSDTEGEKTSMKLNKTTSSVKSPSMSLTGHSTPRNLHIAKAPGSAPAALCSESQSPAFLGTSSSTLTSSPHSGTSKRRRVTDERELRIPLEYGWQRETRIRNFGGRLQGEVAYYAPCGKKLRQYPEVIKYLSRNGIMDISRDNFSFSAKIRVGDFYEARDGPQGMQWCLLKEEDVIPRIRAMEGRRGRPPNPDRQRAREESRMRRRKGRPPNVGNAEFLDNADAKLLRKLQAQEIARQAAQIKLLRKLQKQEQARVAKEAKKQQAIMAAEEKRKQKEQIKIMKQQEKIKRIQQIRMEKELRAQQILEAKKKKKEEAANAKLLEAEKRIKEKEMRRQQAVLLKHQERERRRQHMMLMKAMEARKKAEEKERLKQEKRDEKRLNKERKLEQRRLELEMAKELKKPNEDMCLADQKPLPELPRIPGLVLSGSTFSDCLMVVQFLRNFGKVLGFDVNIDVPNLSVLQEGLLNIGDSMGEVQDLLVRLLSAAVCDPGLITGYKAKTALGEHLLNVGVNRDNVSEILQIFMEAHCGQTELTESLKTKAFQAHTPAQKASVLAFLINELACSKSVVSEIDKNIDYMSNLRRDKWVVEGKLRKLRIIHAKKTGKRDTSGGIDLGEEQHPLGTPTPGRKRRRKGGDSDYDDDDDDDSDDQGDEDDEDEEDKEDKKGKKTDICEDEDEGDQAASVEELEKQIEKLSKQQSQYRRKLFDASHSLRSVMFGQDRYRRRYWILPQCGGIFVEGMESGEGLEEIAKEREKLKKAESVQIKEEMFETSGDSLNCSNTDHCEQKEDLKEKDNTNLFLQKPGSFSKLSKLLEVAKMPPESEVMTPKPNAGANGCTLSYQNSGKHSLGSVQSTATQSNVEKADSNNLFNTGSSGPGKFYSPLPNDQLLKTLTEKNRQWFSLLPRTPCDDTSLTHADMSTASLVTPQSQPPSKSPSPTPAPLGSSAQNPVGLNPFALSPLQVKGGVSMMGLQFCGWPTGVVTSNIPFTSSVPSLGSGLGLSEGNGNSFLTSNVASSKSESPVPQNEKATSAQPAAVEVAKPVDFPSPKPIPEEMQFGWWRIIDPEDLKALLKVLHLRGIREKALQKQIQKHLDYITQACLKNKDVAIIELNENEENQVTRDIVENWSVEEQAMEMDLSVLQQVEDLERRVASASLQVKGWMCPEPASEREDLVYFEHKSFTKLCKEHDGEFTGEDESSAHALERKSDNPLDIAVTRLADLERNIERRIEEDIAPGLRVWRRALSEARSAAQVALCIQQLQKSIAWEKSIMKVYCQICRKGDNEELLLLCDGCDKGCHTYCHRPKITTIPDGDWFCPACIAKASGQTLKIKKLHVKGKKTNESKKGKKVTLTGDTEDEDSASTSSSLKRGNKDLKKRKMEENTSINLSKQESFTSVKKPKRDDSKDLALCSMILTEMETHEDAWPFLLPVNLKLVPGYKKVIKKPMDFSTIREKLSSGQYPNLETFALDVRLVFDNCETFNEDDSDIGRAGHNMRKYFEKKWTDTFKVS
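Inhibition is scored as reduced AlphaScreen emission. The BAZ2B/b-H3(5-23)K14Ac complex (50 nM each) in PBS pH 7.4, 0.01% Tween-20 meets compound (up to 110 uM) for 30 min at RT before bead addition.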
Of the large screens only hits and unclear results are named; the others gave an inactive call. The call rests on the fitted dose curve; in most records, active means well fitted curve in the direction sought with a large enough effect; inconclusive means small, poorly fitted or top-dose-only effect, or another doubt; inactive means no such curve, though single readings can be large; an effect the other way counts as inactive or inconclusive.

O=C1C(=O)N(Cc2cccnc2)C(c2cccc([N+](=O)[O-])c2)/C1=C(\O)c1ccc2c(c1)OCCO2 (stereo unspecified)	JMJD2A Tudor inh 56µM, G9a block inconclusive (no result: L3MBTL1 inh)
Cc1ccccc1N1CC(C(=O)Nc2nnc(SCCN3CCOCC3)s2)CC1=O (stereo unspecified)	G9a block 16µM (no result: L3MBTL1 inh)
CN(c1ccc(F)cc1)S(=O)(=O)c1ccc2[nH]cc(C(=O)O)c(=O)c2c1	G9a block inconclusive (no result: L3MBTL1 inh)
Cc1cccc(NC(=S)NC2CCCCCC2)c1C	HP1b chromo inh inconclusive
O=P(O)(O)c1ccccc1OCCOCCOc1ccccc1P(=O)(O)O	JMJD2A Tudor inh inconclusive, G9a block inconclusive
O=C1Nc2cccnc2Sc2ccccc21	G9a block 28.2µM
Fc1ccc(CNc2ccc(N3CCN(Cc4ccccc4)CC3)cc2)cc1	JMJD2A Tudor inh 20µM, HP1b chromo inh 22µM, L3MBTL1 inh 22µM, G9a block 13µM, BAZ2B block 10µM
COc1ccc(C2C(C(C)=O)=C(O)C(=O)N2c2cccnc2)c(OC)c1 (stereo unspecified)	JMJD2A Tudor inh 25µM, BAZ2B block inconclusive
Clc1ccccc1OCCn1nnc2ccccc21	none
O=C1c2ccccc2C(=O)N1c1cccc(N2C(=O)c3ccccc3C2=O)n1	none (no result: Sfp inh, L3MBTL1 inh, G9a block, BAZ2B block)
N#C/C(=C/c1ccc(-c2cc(C(=O)O)cc(C(=O)O)c2)o1)c1nc2ccccc2s1	Sfp inh 56µM, G9a block 11µM, BAZ2B block 56µM (no result: JMJD2A Tudor inh, HP1b chromo inh, L3MBTL1 inh)
Cc1ccc(C(=O)C2=C(O)C(=O)N(Cc3ccccc3)C2c2cccnc2)o1 (stereo unspecified)	JMJD2A Tudor inh 50µM, G9a block 50µM
c1cc2c(cc1C1CCCCC1)c1c3n2CCCNC3CCC1 (stereo unspecified)	JMJD2A Tudor inh 44.7µM, Sfp inh 31.6µM, HP1b chromo inh inconclusive, G9a block 17.8µM, BAZ2B block 35.5µM
CC(=O)N1CCN(CCN=CC2=C(O)CC(c3ccc(Cl)cc3)CC2=O)CC1 (stereo unspecified)	G9a block 50µM
COc1ccc(C)cc1N(C(=O)c1ccco1)C(C(=O)NC1CCCC1)c1ccc(N2CCOCC2)cc1 (stereo unspecified)	none (no result: L3MBTL1 inh)
Cc1ccc(S(=O)(=O)O/N=C2/CCCc3occc32)cc1	JMJD2A Tudor inh inconclusive, G9a block 50µM
COc1cccc(C(=S)N2CCCC2)c1OC	Sfp inh 50µM, HP1b chromo inh inconclusive, G9a block 8.9µM
O=C(CSc1nc(NS(=O)(=O)c2ccccc2)cc(=O)[nH]1)Nc1ccc(Cl)cc1	L3MBTL1 inh inconclusive, G9a block 71µM, BAZ2B block 79µM
CCN(Cc1ccccc1)C(=O)Cn1c(=O)cc(C)c2c(C)nn(-c3cccc(F)c3)c21	none (no result: Sfp inh, L3MBTL1 inh)
CCOc1ccc(C(=O)Nc2ccc3oc(-c4ccc(C)cc4C)nc3c2)cc1Br	none (no result: Sfp inh, L3MBTL1 inh)
Cc1ccc(CNC(=O)CN(c2ccc(C(C)C)cc2)S(=O)(=O)c2c(C)n[nH]c2C)cc1	none (no result: Sfp inh, L3MBTL1 inh, BAZ2B block)
COC(=O)c1ccc(CN2C(=O)c3ccccc3S2(=O)=O)cc1	none
CC(C)CCOP(=O)(c1ccc(N(C)C)cc1)C(Nc1ccccc1)c1ccc(N(C)C)cc1 (stereo unspecified)	JMJD2A Tudor inh 45µM, G9a block 14µM, BAZ2B block inconclusive
COc1cccc(NC(=O)n2ncc3c(C)cccc32)c1	none (no result: L3MBTL1 inh)
Cc1ccc(NC(=O)c2cccc(NC(=O)N3CCSc4ncccc43)c2)cc1F	none (no result: Sfp inh, L3MBTL1 inh)
COc1ccc(-c2nn(-c3ccccc3)cc2/C=C2/SC(=S)N(CCC(=O)O)C2=O)cc1	JMJD2A Tudor inh 20µM, HP1b chromo inh 35µM, G9a block 40µM, BAZ2B block 18µM (no result: L3MBTL1 inh)
COc1ccc(/C=C2\SC(=S)N(CC3CCCO3)C2=O)cc1 (stereo unspecified)	JMJD2A Tudor inh inconclusive, HP1b chromo inh inconclusive, BAZ2B block 8.9µM (no result: G9a block)
COc1ccc(C2C(C(C)=O)=C(C)N=c3s/c(=C\c4cc(C)n(C)c4C)c(=O)n32)c(OC)c1 (stereo unspecified)	JMJD2A Tudor inh inconclusive, Sfp inh inconclusive, G9a block inconclusive, BAZ2B block inconclusive
CCCn1c(N)c(C(=O)CSc2nc(N)cc(=O)[nH]2)c(=O)n(C)c1=O	none (no result: Sfp inh)
COc1ccc(/C=C2/NC(=O)N(CC(=O)Nc3cccc(C)c3)C2=O)cc1O	none
COc1ccc(-c2sc(Nc3ccc(F)c(F)c3F)nc2CCC(=O)NN)cc1	JMJD2A Tudor inh 56µM (no result: L3MBTL1 inh)
CC(=O)N1CCN(c2ccc(NCc3cccc4ccccc34)cc2)CC1	JMJD2A Tudor inh 22µM, HP1b chromo inh inconclusive, G9a block 8.9µM, BAZ2B block 32µM
CC(C)(C)c1ccc(Oc2ccc(NC(=O)c3ccccc3C(=O)O)cn2)cc1	G9a block 56.2µM
O=C(c1ccc2c3c(cccc13)CC2)C1CCCN(Cc2ccncc2)C1 (stereo unspecified)	JMJD2A Tudor inh 56µM, G9a block inconclusive, BAZ2B block inconclusive
